Among all 39,000 compounds or so, about 3,300 (8.5%) were called active. The sample as a whole holds a higher share of actives than the screen did.

The experiment deals with HepG2. Put plainly: cytotoxicity call (relative viability < 0.9). Conditions: 10 µM.
Turning to `C[C@H](CO)N1C[C@H](C)[C@H](CN(C)Cc2ccc(C(=O)Nc3ccccc3N)cc2)Oc2ccc(NC(=O)Nc3ccccc3)cc2CC1=O`, the cytotoxicity call is “inactive”.
For `O=C(C[C@@H]1CC[C@H]2[C@@H](COC[C@@H](O)CN2S(=O)(=O)c2cccc(F)c2)O1)NCc1ccncn1` the value was “inactive”; for `O=C(N[C@H]1CC[C@H](CCNS(=O)(=O)c2ccc(F)cc2)O[C@H]1CO)C1CC1`, “inactive”; for `CCS(=O)(=O)Nc1ccc2c(c1)C(=O)N(C)[C@H]1CC[C@@H](CC(=O)NCc3ccccc3F)O[C@H]1CO2`, “inactive”.
For `CC[C@H](C)[C@H](N)C1=N[C@H](C(=O)N[C@@H](CC(C)C)C(=O)N[C@H](CCC(=O)O)C(=O)N[C@H](C(=O)N[C@H]2CCCCNC(=O)[C@H](CC(N)=O)NC(=O)[C@@H](CC(=O)O)NC(=O)[C@H](Cc3cnc[nH]3)NC(=O)[C@@H](Cc3ccccc3)NC(=O)[C@H]([C@@H](C)CC)NC(=O)[C@@H](CCCN)NC2=O)[C@@H](C)CC)CS1` the value was “inactive”.
For `COc1ccc(CN(C)C[C@H]2Oc3c(NC(=O)c4ccc(-c5nccs5)cc4)cccc3C(=O)N([C@@H](C)CO)C[C@@H]2C)cc1` the value was “inactive”; for `COc1ccc(NC(=O)Nc2ccc3c(c2)C(=O)N([C@H](C)CO)C[C@H](C)[C@@H](CN(C)CC2CCCCC2)OCCCC[C@@H](C)O3)cc1`, “inactive”; for `CC1(C)SC2C(NC(=O)Cc3ccccc3)C(=O)N2C1C(=O)[O-].[K+]` (stereo not given), “inactive”.
For `C[C@@H]1CN([C@H](C)CO)C(=O)CCCn2nncc2CO[C@@H]1CN(C)C(=O)Nc1ccccc1C(F)(F)F`, the cytotoxicity call is “inactive”.
Under `CS(=O)(=O)CCNCc1ccc(-c2ccc3ncnc(Nc4ccc(OCc5cccc(F)c5)c(Cl)c4)c3c2)o1` [listing 2 of 2 here] stands “active”; under `CC(=O)OCC(=O)C1(O)CCC2C3CCC4=CC(=O)CCC4(C)C3C(O)CC21C` (stereo not given), “inactive”; under `COC1=C(OC)C(=O)C(CC=C(C)CCC=C(C)CCC=C(C)CCC=C(C)CCC=C(C)CCC=C(C)CCC=C(C)CCC=C(C)CCC=C(C)CCC=C(C)C)=C(C)C1=O`, “inactive”.
For `CC(=O)N1CCN(c2ccnc3c2c(=O)n(CC(=O)NC(C)(C)C)c(=O)n3C)CC1` the value was “inactive”; for `N#CCC(=O)NCc1ccccn1`, “inactive”; for `C=CC[C@@H](CC(=O)N(CCO)Cc1ccccc1)C(=O)N[C@@H](COC(=O)[C@@H](CC=C)CC(=O)OC(C)(C)C)Cc1c[nH]c2ccccc12`, “inactive”.
For `C[C@@H]1CCCCO[C@H](CN(C)C(=O)C2CCCCC2)[C@@H](C)CN([C@@H](C)CO)C(=O)c2cc(NC(=O)NC3CCCCC3)ccc2O1` the value was “inactive”; for `C[C@@H]1CN([C@H](C)CO)C(=O)c2cc(NC(=O)Nc3ccc(C(F)(F)F)cc3)ccc2O[C@@H](C)CCCCO[C@@H]1CN(C)C(=O)C1CCCCC1`, “active”.
On to `COc1ccc(S(=O)(=O)N(C)C[C@@H]2OCCCC[C@@H](C)Oc3ccc(NS(C)(=O)=O)cc3C(=O)N([C@H](C)CO)C[C@H]2C)cc1`, for which the cytotoxicity call is “inactive”.
Under `COc1ccc(COC[C@@]23Oc4ccccc4[C@@H](NC(=S)N2C)[C@@H]3CO[Si](C)(C)C(C)(C)C)cc1` stands “active”; under `C[C@H]1CN([C@@H](C)CO)C(=O)c2cccc(NC(=O)Nc3ccc4c(c3)OCO4)c2O[C@@H]1CN(C)Cc1ccc(-c2ccccc2)cc1`, “inactive”.
Regarding `Nc1ncnc2c1ncn2CCN1CCCCC1`, the cytotoxicity call was “inactive”.
For `COc1ccc([C@@H](NC(=O)C2CCN(Cc3ccc(Oc4ccccc4)cc3)CC2)c2ccccn2)cc1` the value was “inactive”; for `C[C@@H]1CN([C@H](C)CO)C(=O)c2cc(NC(=O)c3ccncc3)ccc2O[C@@H]1CN(C)Cc1ccc(Oc2ccccc2)cc1`, “inactive”; for `CCOC(=O)CCCCCC(=O)Nc1ccc2c(c1)C(=O)N([C@@H](C)CO)C[C@H](C)[C@H](CN(C)S(C)(=O)=O)O2`, “inactive”.
With `C[C@@H]1CCCCO[C@@H](CN(C)S(=O)(=O)c2cccs2)[C@@H](C)CN([C@@H](C)CO)C(=O)c2cc(NC(=O)Nc3ccc(F)cc3)ccc2O1`, the cytotoxicity call is “inactive”.
Under `C[C@@H]1CCCCO[C@@H](CN(C)S(C)(=O)=O)[C@H](C)CN([C@@H](C)CO)C(=O)c2cc(NS(=O)(=O)c3ccc(F)cc3)ccc2O1` stands “inactive”; under `C[C@H]1CN([C@@H](C)CO)C(=O)Cc2cc(NC(=O)NC3CCCCC3)ccc2O[C@H]1CN(C)Cc1ccc(C(=O)Nc2ccccc2N)cc1`, “active”.
For `CCn1nnc2c(SCC(N)=O)ncnc21` the value was “inactive”; for `NCCCCCc1nnc(SCC(N)=O)o1`, “inactive”; for `C[C@@H]1CCCCO[C@@H](CN(C)Cc2ccc(Cl)c(Cl)c2)[C@@H](C)CN([C@@H](C)CO)C(=O)c2cc(NS(=O)(=O)c3ccc(F)cc3)ccc2O1`, “inactive”.
For `C[C@H](CO)N1C[C@H](C)[C@H](CN(C)CC2CCCCC2)Oc2ccc(NC(=O)Nc3ccc(F)cc3)cc2C1=O` the value was “inactive”.
As for `COc1cc(C)nc(SCC(N)=O)n1`, the cytotoxicity call was “inactive”.
Under `CO[C@H]1CN(C)C(=O)c2cc(NS(=O)(=O)CC(F)(F)F)ccc2OC[C@@H](C)N(Cc2ccccn2)C[C@@H]1C` stands “inactive”.
For `Cc1ccc(S(=O)(=O)N(C)C[C@@H]2OCCCC[C@@H](C)Oc3ccc(NS(=O)(=O)c4ccc(Cl)cc4)cc3C(=O)N([C@H](C)CO)C[C@H]2C)cc1` the value was “inactive”.
For `C[C@@H]1CCCCO[C@H](CN(C)S(=O)(=O)c2ccccc2)[C@H](C)CN([C@@H](C)CO)C(=O)c2cc(NS(=O)(=O)c3ccc(Cl)cc3)ccc2O1` the value was “inactive”.
As for `Cc1ccc(S(=O)(=O)N(C)C[C@@H]2OCCCC[C@H](C)Oc3ccc(NC(=O)c4ccccc4)cc3C(=O)N([C@H](C)CO)C[C@H]2C)cc1`, the cytotoxicity call is “active”.
For `CC(C)NC(=O)Nc1ccc2c(c1)C(=O)N([C@H](C)CO)C[C@H](C)[C@@H](CN(C)Cc1ccccc1)OCCCC[C@H](C)O2` the value was “inactive”; for `C[C@H](CO)N1C[C@H](C)[C@@H](CN(C)C(=O)NC2CCCCC2)Oc2ccc(NC(=O)Nc3ccc(C(F)(F)F)cc3)cc2C1=O`, “inactive”.
Regarding `C[C@@H]1CN([C@H](C)CO)C(=O)Cc2cc(NC(=O)NC3CCCCC3)ccc2O[C@@H]1CN(C)Cc1ccc(Oc2ccccc2)cc1`, the cytotoxicity call is “active”.
Under `C=C1c2cccc(O)c2C(=O)[C@@H]2C(=O)[C@]3(O)C(=O)[C@@H](C(N)=O)C(=O)[C@@H](N(C)C)[C@@H]3[C@@H](O)[C@H]12` stands “inactive”; under `O=C(Nc1ccc(C(F)(F)F)cc1)Nc1ccc2c(c1)[C@@H]1C[C@@H](CC(=O)N3CCc4ccccc4C3)O[C@H](CO)[C@@H]1O2`, “active”.
For `C[N+](C)(C)C[C@H](O)CC(=O)O` the value was “inactive”.
Consider `OCCC12CC3CC(CC(C3)C1)C2`, for which the cytotoxicity call was “inactive”.
Under `C[C@@H]1CCCCO[C@H](CN(C)C(=O)Nc2ccc(F)cc2)[C@H](C)CN([C@@H](C)CO)C(=O)c2cc(NC(=O)c3ccncc3)ccc2O1` stands “inactive”.
For `C[C@@H]1CCCCO[C@@H](CN(C)CC2CCCCC2)[C@@H](C)CN([C@@H](C)CO)C(=O)c2cc(NC(=O)Nc3ccccc3)ccc2O1` the value was “active”; for `C[C@H]1CN([C@@H](C)CO)C(=O)c2cccc(NC(=O)Nc3ccc(F)cc3)c2O[C@H]1CN(C)S(C)(=O)=O`, “inactive”; for `Nc1nnc(SC[C@@H](O)CO)s1`, “inactive”.
For `C[C@H](CO)N1C[C@H](C)[C@@H](CN(C)C(=O)Nc2cccc3ccccc23)OCCCC[C@H](C)Oc2ccc(NC(=O)C3CCCCC3)cc2C1=O` the value was “inactive”; for `COc1ccc(O)cc1`, “inactive”.
In the case of `C[C@@H]1CN([C@@H](C)CO)C(=O)Cc2cc(NS(=O)(=O)c3ccc(F)cc3)ccc2O[C@@H]1CN(C)Cc1ccncc1`, the cytotoxicity call was “inactive”.
`C[C@@H]1CN([C@@H](C)CO)C(=O)c2cc(NC(=O)Nc3cccc4ccccc34)ccc2O[C@H]1CN(C)Cc1ccc(Oc2ccccc2)cc1`: the cytotoxicity call is “inactive”.
For `C[C@H]1CN([C@@H](C)CO)C(=O)c2cccc(NS(=O)(=O)c3ccc(F)cc3)c2O[C@H]1CN(C)Cc1ccncc1` the value was “inactive”; for `CS(=O)(=O)CCNCc1ccc(-c2ccc3ncnc(Nc4ccc(OCc5cccc(F)c5)c(Cl)c4)c3c2)o1` [listing 1 of 2 here], “active”.
Take `C[C@H]1CN([C@@H](C)CO)C(=O)c2cc(NC(=O)Cn3cnnn3)ccc2O[C@H]1CN(C)S(C)(=O)=O`: the cytotoxicity call was “inactive”.
For `COc1ccc(S(=O)(=O)N(C)C[C@@H]2OCCCC[C@@H](C)Oc3ccc(NC(=O)CCC(F)(F)F)cc3C(=O)N([C@H](C)CO)C[C@H]2C)cc1` the value was “inactive”; for `O=C(C[C@@H]1CC[C@H]2[C@@H](COC[C@H](O)CN2C(=O)c2ccccn2)O1)NC1CCC1`, “inactive”.
On to `O=C(/C=C/c1ccc(O)c(O)c1)O[C@@H]1C[C@](O)(C(=O)O)C[C@@H](OC(=O)/C=C/c2ccc(O)c(O)c2)[C@H]1OC(=O)/C=C/c1ccc(O)c(O)c1`, for which the cytotoxicity call was “inactive”.
For `O=c1[nH]c(=S)[nH]nc1O` the value was “inactive”; for `C[C@H](CO)N1C[C@H](C)[C@@H](CN(C)CC2CCCCC2)Oc2ccc(NC(=O)Nc3ccc(C(F)(F)F)cc3)cc2C1=O`, “inactive”; for `C/C=C/c1cccc(-c2nc(C(=O)NCc3ccc(OC)cc3)cc3c2[C@@H](CCO)N([S@](=O)C(C)(C)C)C3)c1`, “inactive”.
Under `C[C@@H]1CN([C@@H](C)CO)C(=O)c2cc(NC(=O)Nc3ccccc3)ccc2O[C@H]1CN(C)Cc1ccc(Cl)c(Cl)c1` stands “active”; under `COc1ccc(CN(C)C[C@H]2OCCCC[C@@H](C)Oc3ccc(NC(=O)Nc4cccc5ccccc45)cc3C(=O)N([C@@H](C)CO)C[C@H]2C)cc1`, “active”; under `CN1CCN(C(=O)Cn2cc(-c3ccc(C(=O)NO)cc3)nn2)CC1`, “inactive”.
As for `O=C(C[C@@H]1C=C[C@H](NS(=O)(=O)c2ccccc2F)[C@H](CO)O1)NCCCN1CCOCC1`, the cytotoxicity call was “inactive”.
Under `COc1ccccc1NC(=O)N(C)C[C@@H]1Oc2ncc(C#CCN(C)C)cc2C(=O)N([C@@H](C)CO)C[C@H]1C` stands “active”; under `COCC(=O)N(C)C[C@H]1Oc2cc(C#CC(C)(C)O)ccc2S(=O)(=O)N([C@H](C)CO)C[C@@H]1C`, “inactive”; under `NC(=O)[C@@]1(CCS(=O)(=O)c2ccccc2)N=C(c2ccc(OCCCO)cc2)O[C@H]1c1ccccc1`, “inactive”.
Under `C[C@H](CO)N1C[C@H](C)[C@H](CN(C)Cc2ccc(Cl)c(Cl)c2)Oc2ccc(NS(=O)(=O)c3cccs3)cc2C1=O` stands “inactive”.
Under `O=C1N[C@H](Cc2c[nH]c3ccccc23)COC(=O)[C@@H](Cc2ccc(F)cc2)CCC=CC[C@H]1CC(=O)N(CCO)Cc1ccccc1` stands “active”; under `C[C@@H]1CN([C@@H](C)CO)C(=O)c2cc(NS(=O)(=O)c3ccccc3)ccc2O[C@@H](C)CCCCO[C@@H]1CN(C)C(=O)Nc1ccc(C(F)(F)F)cc1`, “inactive”.

For the origin of these results see the antibiotic and cytotoxicity screens of Wong et al. (2023).
